Assay results as given in article PMC11006913.

Experiments:
Test in all cases: PBM; 200 nM protein, PBS
Settings in all cases: dsDNA, one strand shown
[1] = molecular target: HOXC9 (Homo sapiens, UniProt P31274 178-260, K195R)
[2] = molecular target: PRRX1 (Homo sapiens, UniProt P54821 80-166, F113S)
[3] = molecular target: ALX4 (Homo sapiens, UniProt Q9H161 200-286, Q225E)
[4] = molecular target: HOXC10 (Homo sapiens, UniProt Q9NYD6 254-340, K271E)
[5] = molecular target: ALX3 (Homo sapiens, UniProt O95076 139-225, L168Q)
[6] = molecular target: ALX3 (Homo sapiens, UniProt O95076 139-225, L168V)
[7] = molecular target: HOXC9 (Homo sapiens, UniProt P31274 178-260)
[8] = molecular target: HOXC9 (Homo sapiens, UniProt P31274 178-260, R193K)
[9] = molecular target: PRRX1 (Homo sapiens, UniProt P54821 80-166)
[10] = molecular target: HOXD13 (Homo sapiens, UniProt P35453 263-343, T313R)
[11] = molecular target: HOXD13 (Homo sapiens, UniProt P35453 263-343)
[12] = molecular target: HOXD13 (Homo sapiens, UniProt P35453 263-343, T313A)
[13] = molecular target: HOXC9 (Homo sapiens, UniProt P31274 178-260, R222W)
[14] = molecular target: MSX2 (Homo sapiens, UniProt P35548 130-214, R199I)
[15] = molecular target: MSX2 (Homo sapiens, UniProt P35548 130-214)
[16] = molecular target: MSX2 (Homo sapiens, UniProt P35548 130-214, F161Y)
[17] = molecular target: PITX2 (Homo sapiens, UniProt Q99697 72-157)
[18] = molecular target: HOXB6 (Homo sapiens, UniProt P17509 132-218, K202E)
[19] = molecular target: HOXB6 (Homo sapiens, UniProt P17509 132-218)
Sequence of HOXB6 (Homo sapiens, UniProt P17509 132-218) (P17509 132-218): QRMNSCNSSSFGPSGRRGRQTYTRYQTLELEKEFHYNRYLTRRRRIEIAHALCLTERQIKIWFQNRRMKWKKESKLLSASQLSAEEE

Sequence of HOXC9 (Homo sapiens, UniProt P31274 178-260) (P31274 178-260): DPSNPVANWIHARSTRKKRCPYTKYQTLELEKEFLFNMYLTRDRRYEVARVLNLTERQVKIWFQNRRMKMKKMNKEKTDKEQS
Sequence of HOXD13 (Homo sapiens, UniProt P35453 263-343) (P35453 263-343): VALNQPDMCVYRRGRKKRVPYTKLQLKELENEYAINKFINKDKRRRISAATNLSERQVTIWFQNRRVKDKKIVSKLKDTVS
Sequence of HOXC9 (Homo sapiens, UniProt P31274 178-260, R193K) (P31274 178-260 R193K): as the sequence (P31274 178-260) above, with R16K counted along it
Sequence of HOXD13 (Homo sapiens, UniProt P35453 263-343, T313A) (P35453 263-343 T313A): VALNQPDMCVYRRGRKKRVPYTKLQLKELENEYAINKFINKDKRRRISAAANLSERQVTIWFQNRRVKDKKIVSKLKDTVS
Sequence of MSX2 (Homo sapiens, UniProt P35548 130-214) (P35548 130-214): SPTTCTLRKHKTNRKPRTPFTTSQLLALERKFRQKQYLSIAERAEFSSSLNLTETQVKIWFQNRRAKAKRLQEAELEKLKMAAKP
Sequence of HOXD13 (Homo sapiens, UniProt P35453 263-343, T313R) (P35453 263-343 T313R): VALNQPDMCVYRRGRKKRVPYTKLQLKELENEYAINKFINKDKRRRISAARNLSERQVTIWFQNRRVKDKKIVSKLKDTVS
Sequence of MSX2 (Homo sapiens, UniProt P35548 130-214, R199I) (P35548 130-214 R199I): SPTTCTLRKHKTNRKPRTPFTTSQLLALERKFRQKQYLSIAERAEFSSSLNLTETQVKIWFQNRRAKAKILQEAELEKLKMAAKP
Sequence of MSX2 (Homo sapiens, UniProt P35548 130-214, F161Y) (P35548 130-214 F161Y): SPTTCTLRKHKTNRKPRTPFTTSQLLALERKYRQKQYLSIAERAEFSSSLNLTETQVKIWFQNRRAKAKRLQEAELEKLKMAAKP
Sequence of HOXC9 (Homo sapiens, UniProt P31274 178-260, R222W) (P31274 178-260 R222W): as the sequence (P31274 178-260) above, with R45W counted along it
Sequence of HOXC9 (Homo sapiens, UniProt P31274 178-260, K195R) (P31274 178-260 K195R): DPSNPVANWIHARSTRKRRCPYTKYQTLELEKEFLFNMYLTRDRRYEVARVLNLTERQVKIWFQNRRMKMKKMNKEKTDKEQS
Sequence of PRRX1 (Homo sapiens, UniProt P54821 80-166, F113S) (P54821 80-166 F113S): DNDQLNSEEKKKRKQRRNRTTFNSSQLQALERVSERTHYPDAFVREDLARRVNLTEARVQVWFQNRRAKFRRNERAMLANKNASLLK
Sequence of ALX3 (Homo sapiens, UniProt O95076 139-225, L168V) (O95076 139-225 L168V): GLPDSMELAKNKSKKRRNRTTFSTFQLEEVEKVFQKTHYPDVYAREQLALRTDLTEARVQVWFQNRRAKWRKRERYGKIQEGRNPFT
Sequence of HOXC10 (Q9NYD6 254-340 K271E): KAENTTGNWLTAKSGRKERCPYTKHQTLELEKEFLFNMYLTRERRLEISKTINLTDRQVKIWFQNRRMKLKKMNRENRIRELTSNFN
Sequence of ALX4 (Q9H161 200-286 Q225E): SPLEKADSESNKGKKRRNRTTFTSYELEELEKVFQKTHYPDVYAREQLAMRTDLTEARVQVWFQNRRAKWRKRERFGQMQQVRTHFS
Sequence of ALX3 (Homo sapiens, UniProt O95076 139-225, L168Q) (O95076 139-225 L168Q): as the sequence (O95076 139-225 L168V) above, with V30Q counted along it
Sequence of PRRX1 (Homo sapiens, UniProt P54821 80-166) (P54821 80-166): as the sequence (P54821 80-166 F113S) above, with S34F counted along it
Sequence of HOXB6 (Homo sapiens, UniProt P17509 132-218, K202E) (P17509 132-218 K202E): as the sequence (P17509 132-218) above, with K71E counted along it

AATTAAAA
binding signal [1]: 12.5 upbm affinity estimate (log intensity, higher = more binding, comparable within an allelic series)
binding signal [2]: 11.2 upbm affinity estimate (log intensity, higher = more binding, comparable within an allelic series)
binding signal [3]: 12.8 upbm affinity estimate (log intensity, higher = more binding, comparable within an allelic series)
binding signal [4]: 11.8 upbm affinity estimate (log intensity, higher = more binding, comparable within an allelic series)
binding signal [5]: 10.3 upbm affinity estimate (log intensity, higher = more binding, comparable within an allelic series)
binding signal [6]: 9.86 upbm affinity estimate (log intensity, higher = more binding, comparable within an allelic series)

ATATTGAC
binding signal [1]: 11.1 upbm affinity estimate (log intensity, higher = more binding, comparable within an allelic series)
binding signal [2]: 10.1 upbm affinity estimate (log intensity, higher = more binding, comparable within an allelic series)
binding signal [7]: 11.1 upbm affinity estimate (log intensity, higher = more binding, comparable within an allelic series)
binding signal [8]: 11.1 upbm affinity estimate (log intensity, higher = more binding, comparable within an allelic series)
binding signal [9]: 11.4 upbm affinity estimate (log intensity, higher = more binding, comparable within an allelic series)

GGAGAACC
binding signal [1]: 9.48 upbm affinity estimate (log intensity, higher = more binding, comparable within an allelic series)
binding signal [7]: 9.62 upbm affinity estimate (log intensity, higher = more binding, comparable within an allelic series)
binding signal [10]: 9.57 upbm affinity estimate (log intensity, higher = more binding, comparable within an allelic series)
binding signal [8]: 9.52 upbm affinity estimate (log intensity, higher = more binding, comparable within an allelic series)
binding signal [11]: 9.46 upbm affinity estimate (log intensity, higher = more binding, comparable within an allelic series)
binding signal [12]: 9.73 upbm affinity estimate (log intensity, higher = more binding, comparable within an allelic series)
binding signal [13]: 9.79 upbm affinity estimate (log intensity, higher = more binding, comparable within an allelic series)

ATATTGCA
binding signal [1]: 11.2 upbm affinity estimate (log intensity, higher = more binding, comparable within an allelic series)
binding signal [7]: 11.2 upbm affinity estimate (log intensity, higher = more binding, comparable within an allelic series)
binding signal [8]: 11.3 upbm affinity estimate (log intensity, higher = more binding, comparable within an allelic series)

GCGTCGCC
binding signal [1]: 9.69 upbm affinity estimate (log intensity, higher = more binding, comparable within an allelic series)
binding signal [7]: 9.74 upbm affinity estimate (log intensity, higher = more binding, comparable within an allelic series)
binding signal [14]: 9.45 upbm affinity estimate (log intensity, higher = more binding, comparable within an allelic series)
binding signal [8]: 9.48 upbm affinity estimate (log intensity, higher = more binding, comparable within an allelic series)
binding signal [15]: 9.4 upbm affinity estimate (log intensity, higher = more binding, comparable within an allelic series)
binding signal [13]: 9.77 upbm affinity estimate (log intensity, higher = more binding, comparable within an allelic series)
binding signal [16]: 9.49 upbm affinity estimate (log intensity, higher = more binding, comparable within an allelic series)

AGGGGCTC
binding signal [1]: 9.39 upbm affinity estimate (log intensity, higher = more binding, comparable within an allelic series)
binding signal [7]: 9.62 upbm affinity estimate (log intensity, higher = more binding, comparable within an allelic series)
binding signal [10]: 9.61 upbm affinity estimate (log intensity, higher = more binding, comparable within an allelic series)
binding signal [8]: 9.46 upbm affinity estimate (log intensity, higher = more binding, comparable within an allelic series)
binding signal [11]: 9.68 upbm affinity estimate (log intensity, higher = more binding, comparable within an allelic series)
binding signal [12]: 9.7 upbm affinity estimate (log intensity, higher = more binding, comparable within an allelic series)
binding signal [13]: 9.6 upbm affinity estimate (log intensity, higher = more binding, comparable within an allelic series)

CTTATAAA
binding signal [1]: 11.3 upbm affinity estimate (log intensity, higher = more binding, comparable within an allelic series)
binding signal [7]: 11.2 upbm affinity estimate (log intensity, higher = more binding, comparable within an allelic series)
binding signal [10]: 10.7 upbm affinity estimate (log intensity, higher = more binding, comparable within an allelic series)
binding signal [8]: 11.2 upbm affinity estimate (log intensity, higher = more binding, comparable within an allelic series)
binding signal [11]: 11.8 upbm affinity estimate (log intensity, higher = more binding, comparable within an allelic series)
binding signal [12]: 11.5 upbm affinity estimate (log intensity, higher = more binding, comparable within an allelic series)

CTGCCTCC
binding signal [1]: 9.62 upbm affinity estimate (log intensity, higher = more binding, comparable within an allelic series)
binding signal [7]: 9.69 upbm affinity estimate (log intensity, higher = more binding, comparable within an allelic series)
binding signal [10]: 9.53 upbm affinity estimate (log intensity, higher = more binding, comparable within an allelic series)
binding signal [8]: 9.67 upbm affinity estimate (log intensity, higher = more binding, comparable within an allelic series)
binding signal [11]: 9.62 upbm affinity estimate (log intensity, higher = more binding, comparable within an allelic series)
binding signal [12]: 9.56 upbm affinity estimate (log intensity, higher = more binding, comparable within an allelic series)
binding signal [13]: 9.6 upbm affinity estimate (log intensity, higher = more binding, comparable within an allelic series)

ATAGTCAA
binding signal [1]: 10.7 upbm affinity estimate (log intensity, higher = more binding, comparable within an allelic series)
binding signal [7]: 10.7 upbm affinity estimate (log intensity, higher = more binding, comparable within an allelic series)
binding signal [8]: 10.8 upbm affinity estimate (log intensity, higher = more binding, comparable within an allelic series)

AGTAATAA
binding signal [1]: 12.3 upbm affinity estimate (log intensity, higher = more binding, comparable within an allelic series)
binding signal [7]: 12.3 upbm affinity estimate (log intensity, higher = more binding, comparable within an allelic series)
binding signal [14]: 11.4 upbm affinity estimate (log intensity, higher = more binding, comparable within an allelic series)
binding signal [8]: 12.3 upbm affinity estimate (log intensity, higher = more binding, comparable within an allelic series)
binding signal [15]: 12.5 upbm affinity estimate (log intensity, higher = more binding, comparable within an allelic series)
binding signal [13]: 10.9 upbm affinity estimate (log intensity, higher = more binding, comparable within an allelic series)
binding signal [16]: 12.3 upbm affinity estimate (log intensity, higher = more binding, comparable within an allelic series)

CCTACTCG
binding signal [1]: 9.67 upbm affinity estimate (log intensity, higher = more binding, comparable within an allelic series)
binding signal [7]: 9.65 upbm affinity estimate (log intensity, higher = more binding, comparable within an allelic series)
binding signal [17]: 8.18 upbm affinity estimate (log intensity, higher = more binding, comparable within an allelic series)
binding signal [8]: 9.59 upbm affinity estimate (log intensity, higher = more binding, comparable within an allelic series)
binding signal [13]: 9.71 upbm affinity estimate (log intensity, higher = more binding, comparable within an allelic series)

CCCCCCAC
binding signal [1]: 9.36 upbm affinity estimate (log intensity, higher = more binding, comparable within an allelic series)
binding signal [18]: 8.84 upbm affinity estimate (log intensity, higher = more binding, comparable within an allelic series)
binding signal [7]: 9.41 upbm affinity estimate (log intensity, higher = more binding, comparable within an allelic series)
binding signal [10]: 9.08 upbm affinity estimate (log intensity, higher = more binding, comparable within an allelic series)
binding signal [8]: 9.4 upbm affinity estimate (log intensity, higher = more binding, comparable within an allelic series)
binding signal [11]: 9.3 upbm affinity estimate (log intensity, higher = more binding, comparable within an allelic series)
binding signal [12]: 9.15 upbm affinity estimate (log intensity, higher = more binding, comparable within an allelic series)
binding signal [13]: 9.29 upbm affinity estimate (log intensity, higher = more binding, comparable within an allelic series)
binding signal [19]: 8.7 upbm affinity estimate (log intensity, higher = more binding, comparable within an allelic series)

CGCGGGAG
binding signal [1]: 9.47 upbm affinity estimate (log intensity, higher = more binding, comparable within an allelic series)
binding signal [7]: 9.59 upbm affinity estimate (log intensity, higher = more binding, comparable within an allelic series)
binding signal [14]: 9.38 upbm affinity estimate (log intensity, higher = more binding, comparable within an allelic series)
binding signal [8]: 9.43 upbm affinity estimate (log intensity, higher = more binding, comparable within an allelic series)
binding signal [15]: 9.23 upbm affinity estimate (log intensity, higher = more binding, comparable within an allelic series)
binding signal [13]: 9.64 upbm affinity estimate (log intensity, higher = more binding, comparable within an allelic series)
binding signal [16]: 9.25 upbm affinity estimate (log intensity, higher = more binding, comparable within an allelic series)
